The results in this text go back to PubChem BioAssay AID602250 (The Scripps Research Institute Molecular Screening Center, 2012).

Hit rate of the full screen: of about 360,000 compounds, about 2,200 (0.61%) were called active. Shown is part of a subset that was picked to be rich in actives. Values without a mark were called inactive.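 Rule for the calls: active = inhibition above a per-plate cutoff, the plate's mean sample inhibition plus 3 SD (cut at about 24% in these data); inactive = the rest.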

The assay can be described thus: nonselective inhibitors of ATP calcium response in CHO-K1, primary screen, counter-screen for M1 antagonist project, cell-based, Fluo-8 calcium fluorescence, full deck, 1536-well (AID 602250).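 Note: 0% = DMSO plus EC80 ATP and 100% = DMSO alone without ATP.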 As to conditions: CHO-K1 parental, ATP-induced calcium, Fluo-8 fluorescence; at 3 µM; active compounds read high.
One may read the inhibition as the change of the read-out against control, counted positive when it falls. In the case of `COc1ccccc1Cc1c(-c2ccc(Cl)cc2)nc2c3ccccc3ccn12`, the inhibition is -20.1%.

With `Cc1ccc(NC(=O)c2oc(=O)c3ccccc3c2-c2ccccc2)c(C)c1`, the inhibition was -9.65%.

As to `O=C1NNC(c2ccccc2)=N/C1=C\c1ccc(Cl)cc1`, the inhibition was 3.07%. Take `COc1ccc(NS(=O)(=O)c2ccc(Oc3c(C#N)cccc3C#N)cc2)cc1`: the inhibition is 49.1% (active). In the case of `COc1ccc(CCNc2ncnc3nc[nH]c23)cc1OC` it was 10.8%; in that of `O=C(Nc1ccc(-c2ccc3nncn3n2)cc1)C1CCCCC1`, -5.78%; in that of `CCOC(=O)C1(C)CCCN(C(=O)c2cccc(Cl)c2)C1` (stereo not given), -16.1%. With `CN(Cc1cccnc1)C(=O)c1cc(COc2ccc3ncccc3c2)on1` the figure was 37.4% (active). In the case of `O=C(O)CCCCCCCCc1cn(CN2C(=O)c3ccccc3C2=O)nn1` it was 12.6%.

For `CCSc1nc(O)c(C(c2cccc(OC)c2)c2c(O)nc(SCC)[nH]c2=O)c(=O)[nH]1`, the inhibition is -3.25%. With `CCC(C)NC(=O)Cn1nc(C(F)(F)F)c2c1CCC2` (stereo not given) the figure was -24.7%; with `COc1c(O)cc2oc(-c3ccc(O)c(O)c3)cc(=O)c2c1O`, 24.9% (active); with `CN(C)C(CNC(=O)c1cc2ccccc2o1)c1ccccc1` (stereo not given), -1.56%. In the case of `Cc1c(Cl)cccc1NC(=O)NCc1ccc(C)n1C` it was 3.33%; in that of `O=C(Cc1ccc([N+](=O)[O-])cc1)Nc1ccc(C(=O)N2CCOCC2)cc1`, -11.3%; in that of `O[C@H]1C[C@H](c2ccc(Cl)cc2)N(Cc2cccs2)C[C@@H]1n1cc(C2CC2)nn1`, -27.1%.

Turning to `Cc1nn(Cc2ccccc2)c(C)c1C(=O)N1CCN(CC(=O)Nc2ccccc2Cl)CC1`, the inhibition was 23.9% (active). In the case of `COC(=O)C1=C(C(=O)OC)C2(OC1c1ccc(Br)cc1)C(=O)c1ccccc1C2=O` (stereo not given) it was -3.96%. With `CC1(C)CC(=O)c2cnc3nc4ccccc4n3c2C1` the figure was -11.2%. On to `CN(CC(=O)Nc1cccc(F)c1)C(=O)C1=COCCO1`, for which the inhibition was 9.82%. With `CCCCN1C(=O)C(=O)N(CC(=O)Nc2cccc(C(C)=O)c2)C1=O` the figure was 10.5%; with `O=C(Nc1cccc(Cl)c1)Nc1ccccc1NS(=O)(=O)c1cccs1`, 36.7% (active). With `O=C(c1ccc(C(F)(F)F)cc1)C1CCCN(C(=O)c2csnn2)C1` (stereo not given) the figure was -23.1%; with `Clc1cc(NC2CCCCC2)ncn1`, 0.49%. With `CCC1Oc2ccc(Cl)cc2N(CC(=O)O)C1=O` (stereo not given), the inhibition is -18.5%.

As for `COc1ccc(Cl)cc1NC(=O)CN(C)C(=O)CCCc1c[nH]c2ccccc12`, the inhibition was 2.49%. In the case of `Cn1c(=O)[nH]c(=O)c2c1nc(N(CCO)Cc1ccccc1)n2Cc1ccccc1Cl` it was -11.1%. In the case of `Cc1nn(Cc2ccc(Cl)c(Cl)c2)c(C)c1NC(=O)c1cc(C2CC2)on1` it was -3.24%; in that of `COCCNC(=O)/C(C#N)=C/c1cccc(OCc2ccccc2)c1`, -9.6%; in that of `O=C(/C=C(O)/C=C/c1ccc(O)cc1)/C=C/c1ccc(O)cc1`, 31.8% (active). In the case of `O=C(Nc1ccc(Cl)cc1)c1csc([C@H]2C[C@H](O)[C@@H](CO)O2)n1` it was 20.1%; in that of `FC(F)(F)COc1nc(N2CCCCC2)nc(N2CCNCC2)n1`, -9.46%; in that of `CCN(CC(=O)NCc1cccs1)C(=O)/C=C/c1ccc(C)cc1`, -10.9%.

As for `N#CC1(Nc2ccc3c4c(cccc24)CC3)CCCCC1`, the inhibition was 35.7% (active). In the case of `Cc1ccc(N2C(=O)CC(Sc3ncn[nH]3)C2=O)cc1` (stereo not given) it was -12.5%; in that of `O=C(NCCN1CCOCC1)[C@H](Cc1ccccc1)N1C(=O)c2ccccc2C1=O`, -4.92%; in that of `CCC(NC(=O)C1CCCC1)c1ccc(C)cc1` (stereo not given), -8.16%.

In the case of `CCSC1=C(C#N)C(=O)n2c1cc1c2CCCC1`, the inhibition was -1.55%. As to `Cc1ccccc1-c1nc(C#N)c(NCc2ccco2)o1`, the inhibition was 28.1% (active).

Turning to `CCOC(=O)C1=CC[C@@H](c2ccccc2)N(S(=O)(=O)c2ccc(C)cc2)[C@H]1c1ccc(CC)cc1`, the inhibition is 11.1%. In the case of `COc1ccc(-c2nn(C)c(=O)c3ccccc23)cc1NC(=O)COc1ccccc1` it was 23.8% (active); in that of `CCn1ccnc1CN(C)C(=O)c1cc(COc2ccc(Cl)cc2OC)on1`, -6.33%; in that of `N#Cc1c(N2CCCCC2)nc(N)c2c(N)nc(SCC(=O)O)cc12`, -8.03%.

On to `COc1ccc(C(=O)NC(=S)N2CCNC(=O)C2CC(=O)OC(C)C)cc1` (stereo not given), for which the inhibition is -6.8%.

As to `COc1ccc(C(=O)NCCCN2CCOCC2)cc1Br`, the inhibition is 8.25%. With `COc1ccc(CN(C)C(=O)c2cc(-c3ccc(C)cc3C)nc3ccccc23)c(OC)c1OC` the figure was 5.32%; with `CC1(C)C2CCC13CS(=O)(=O)NC3C2` (stereo not given), -9.03%; with `CC(OC(=O)CCC(=O)c1ccccc1)C(=O)Nc1ccc(F)cc1` (stereo not given), 1.59%. `Cn1cncc1COC(=O)c1ccc(Cl)cc1`: the inhibition is 9.06%.

As to `Cc1ccc(NC(=O)c2sccc2C)cc1[N+](=O)[O-]`, the inhibition is -7.01%. As for `CCCCn1nnnc1C(c1cccc(OC)c1OC)N1CCN(C/C=C/c2ccccc2)CC1` (stereo not given), the inhibition is -19.7%.

For `CC(=O)Nc1cccc(NC(=O)c2c(-c3ccccc3)noc2C)c1`, the inhibition is 26.9% (active).

On to `O=C(NCC(=O)N1CCC2(CC1)NCCc1[nH]cnc12)c1ccc(Br)cc1`, for which the inhibition was -11.4%. With `FC(F)(F)Oc1ccc(NC(=S)NCc2ccccc2)cc1` the figure was 26.5% (active); with `OC(COc1ccccc1)CN1CCN(c2cccc(Cl)c2)CC1` (stereo not given), -14.9%. With `CC(C)(C)C(=O)Nc1ccc(C(=O)N/N=C/c2ccccc2OC(=O)c2ccc(Cl)cc2Cl)cc1` the figure was 13.2%; with `Cc1noc(C)c1S(=O)(=O)Nc1cc(C(F)(F)F)ccc1N1CCOCC1`, 3.45%; with `C=CCNC(=S)NNc1ncnc2sc3c(c12)CC(C)(C)OC3`, -3.73%. With `CN(Cc1ccc(F)cc1)C(=O)COc1ccc2ccccc2c1`, the inhibition was -15.2%. In the case of `COc1ccc(-c2cc(C(=O)N(C)Cc3ccc(OC)c(OC)c3OC)c3ccccc3n2)cc1OC`, the inhibition is 26.8% (active). In the case of `CSc1nccc(NC(=O)c2ccc(C(C)(C)C)cc2)n1`, the inhibition is 24.6% (active).

For the molecule `O=C(CN1C(=O)NC2(CCCC2)C1=O)NCC1CCCO1` (stereo not given), the inhibition was -10.5%.

With `CC1=C2C(=O)OC(c3ccoc3)C2(C)CCC1` (stereo not given), the inhibition was -12.4%. With `CC1=C(C(=O)NC2CC(C)(C)Cc3c2cnn3-c2ccc(C)cc2)OCCO1` (stereo not given) the figure was -1.6%. With `CCC(=O)N1c2ccc(S(=O)(=O)CCC(=O)N3CCN(c4ccccc4)CC3)cc2CC1C` (stereo not given) the figure was 24.5% (active). In the case of `O=C(NNc1nc(N2CCCC2)nc(N2CCCC2)n1)c1ccccc1`, the inhibition is -8.06%.

With `CNS(=O)(=O)c1ccc2c(c1)[nH]c(=S)n2C`, the inhibition is 35.9% (active). In the case of `O=C1C=CN2CCCC2CC1` (stereo not given) it was -0.95%. In the case of `O=S(=O)(Nc1ccccc1Br)c1cccs1` it was -11%; in that of `CCC(=O)N1CCc2cc(S(=O)(=O)CCC(=O)N3CCN(c4ccccc4F)CC3)ccc21`, -5.31%; in that of `Cc1ccc(OS(=O)(=O)c2ccc(-c3csc(C)n3)s2)c(C)c1`, -12%.

As to `O=c1[nH]cccc1-c1nc2ccccc2n1Cc1ccc(Cl)cc1`, the inhibition is 6.91%. In the case of `Cc1c(NC(=O)Nc2ccccc2Cl)sc(=S)n1C` it was 24.7% (active); in that of `CC(=O)c1c(C)[nH]c(C(=O)COC(=O)c2cccc(S(=O)(=O)N(C)c3ccccc3)c2)c1C`, 43.1% (active); in that of `COc1ccc(N2CCN(C(=S)Nc3ccc(S(N)(=O)=O)cc3)CC2)cc1`, -21.9%. On to `O=C(COc1ccc(F)cc1)N(CC1=CCS(=O)(=O)C1)c1ccccc1`, for which the inhibition is -14.8%. On to `N#CCCN(C(=O)Nc1ccc(Cl)c(Cl)c1)C1CCCCC1`, for which the inhibition is 5.09%. With `C=CCC1(CC=C)CCCN1C(=O)c1cc(COc2ccc(-n3cncn3)cc2)on1` the figure was 31.3% (active); with `COCCCN(C(=O)Cn1ncc2c(=O)oc3ccc(C)cc3c21)C(C)c1ccncc1` (stereo not given), -9.26%; with `N/C(=N\OC(=O)Cc1ccccc1[N+](=O)[O-])c1ccc(Br)cc1`, -3.46%. With `CCCCN(C)C(=O)c1ccc2c(c1)N(CC)C(=O)c1ccccc1S2(=O)=O` the figure was 18%; with `CCCCN(C(=O)c1ccc(OC(F)(F)F)cc1)c1c(N)n(CCC)c(=O)[nH]c1=O`, -6.23%; with `CCCOCC(O)CC(CC)C(=O)NNC(=S)Nc1ccccc1` (stereo not given), 1.16%. As for `CCCC1(C(=O)OCC)NC(c2ccc(N(C)C)cc2)C2C(=O)N(c3ccc4c(c3)OCCO4)C(=O)C21` (stereo not given), the inhibition is -5.19%. With `COc1ccc(F)cc1C(=O)C1CCCN(C(=O)CCc2ccccn2)C1` (stereo not given) the figure was 4.6%; with `CN(C(=O)CSc1nnc(-c2n[nH]c3ccccc23)o1)c1ccccc1`, -5.61%; with `NS(=O)(=O)c1ccc(NC(=O)COC(=O)CCc2c[nH]c3ccccc23)cc1`, 0.38%.

Turning to `O=C1NC[C@@H](Cc2ccc(O)cc2)N(CCc2cccc(F)c2)C1=O`, the inhibition is -5%.

Take `CCC(=O)Nc1ccccc1C(=O)N1CCN(Cc2ccccc2)CC1`: the inhibition is 19.3%. In the case of `CC1CCCCN1S(=O)(=O)CCNC(=O)c1ccccc1` (stereo not given) it was 14.2%.
